Data taken from paper PMC7862700, “An all-to-all approach to the identification of sequence-specific readers for epigenetic DNA modifications on cytosine”.

Tests used:
Test in all cases: DAPPL (digital affinity profiling via proximity ligation, sequencing); 10 mM Tris-HCl pH 7.5, 50 mM NaCl, 1 mM DTT, 4% glycerol, room temperature, 30 min; GST-TFs on glutathione beads, 16-mer random dsDNA library, 0.1% formaldehyde crosslink after washing; high values mean tight binding
FEV = target: T1, FEV (Homo sapiens, UniProt Q99581 1-238); conditions: protein: recombinant; tags: N-terminal GST; dsDNA, one strand shown
T1 sequence: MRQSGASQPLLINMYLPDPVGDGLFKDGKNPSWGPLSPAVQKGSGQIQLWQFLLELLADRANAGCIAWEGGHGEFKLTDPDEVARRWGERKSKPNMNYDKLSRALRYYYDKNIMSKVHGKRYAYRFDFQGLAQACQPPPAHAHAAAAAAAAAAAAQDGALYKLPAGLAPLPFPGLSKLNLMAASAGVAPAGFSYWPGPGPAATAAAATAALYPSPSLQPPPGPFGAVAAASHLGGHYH
Summary of the method: (§1)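 A tag-only sample was pooled with DNA-barcoded human transcription factors that had been expressed in yeast as GST fusions and captured on glutathione beads. The pools were incubated for 30 min at room temperature with 200 nmole of a random double-stranded 16-mer DNA library in Tris/NaCl/DTT/glycerol buffer, then washed, crosslinked with 0.1% formaldehyde, proximity-ligated (BsaI/T4 ligase, 1 h, 37 °C), PCR-amplified and sequenced on an Illumina NextSeq500. Binding signal is each hexamer's read frequency for a factor divided by its frequency for the tag-only sample.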

ETV5 = ETV5 (Homo sapiens, UniProt P41161 1-510); conditions: protein: recombinant; tags: N-terminal GST; dsDNA, one strand shown
Summary of the method: as §1

HSF1 = HSF1 (Homo sapiens, UniProt Q00613 1-529); conditions: protein: recombinant; tags: N-terminal GST; chain copies: 3; dsDNA, one strand shown
Summary of the method: as §1

SPIC = target: T2, SPIC (Homo sapiens, UniProt Q8N5J4 1-248); conditions: protein: recombinant; tags: N-terminal GST; dsDNA, one strand shown
T2 sequence: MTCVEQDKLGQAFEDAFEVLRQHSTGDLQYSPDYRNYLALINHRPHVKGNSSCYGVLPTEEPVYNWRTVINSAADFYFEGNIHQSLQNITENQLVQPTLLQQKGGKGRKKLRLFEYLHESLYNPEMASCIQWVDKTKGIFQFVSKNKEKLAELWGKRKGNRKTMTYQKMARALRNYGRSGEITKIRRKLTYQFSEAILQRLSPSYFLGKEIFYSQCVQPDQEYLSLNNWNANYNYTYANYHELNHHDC
Summary of the method: as §1

ELF4 = ELF4 (Homo sapiens, UniProt Q99607 1-663); conditions: protein: recombinant; tags: N-terminal GST; dsDNA, one strand shown
Summary of the method: as §1

ELK4 = target: T3, ELK4 (Homo sapiens, UniProt P28324-2 1-405); conditions: protein: recombinant; tags: N-terminal GST; dsDNA, one strand shown
T3 sequence: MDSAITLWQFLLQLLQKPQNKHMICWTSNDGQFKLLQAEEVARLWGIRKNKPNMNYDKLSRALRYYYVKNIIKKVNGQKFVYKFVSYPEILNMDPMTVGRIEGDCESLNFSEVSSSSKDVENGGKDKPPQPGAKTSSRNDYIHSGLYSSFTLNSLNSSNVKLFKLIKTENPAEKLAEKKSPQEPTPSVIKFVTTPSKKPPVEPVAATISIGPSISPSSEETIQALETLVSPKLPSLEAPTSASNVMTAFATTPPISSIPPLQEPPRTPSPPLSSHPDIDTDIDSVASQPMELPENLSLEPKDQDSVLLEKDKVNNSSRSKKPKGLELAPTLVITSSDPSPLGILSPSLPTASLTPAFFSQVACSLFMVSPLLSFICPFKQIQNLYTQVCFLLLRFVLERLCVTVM
Summary of the method: as §1

ETV2 = target: T4, ETV2 (Homo sapiens, UniProt O00321 1-342); conditions: protein: recombinant; tags: N-terminal GST; dsDNA, one strand shown
T4 sequence: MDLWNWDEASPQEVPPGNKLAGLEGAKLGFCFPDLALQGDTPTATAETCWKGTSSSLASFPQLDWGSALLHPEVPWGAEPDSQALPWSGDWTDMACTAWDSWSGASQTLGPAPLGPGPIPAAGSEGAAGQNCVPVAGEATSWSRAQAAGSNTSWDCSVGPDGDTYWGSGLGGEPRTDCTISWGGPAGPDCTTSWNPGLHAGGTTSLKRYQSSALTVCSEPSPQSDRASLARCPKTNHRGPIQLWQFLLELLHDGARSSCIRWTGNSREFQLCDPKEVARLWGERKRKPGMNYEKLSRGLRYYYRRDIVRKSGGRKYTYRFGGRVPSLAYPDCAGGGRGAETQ
Summary of the method: as §1

ELF3 = target: T5, ELF3 (Homo sapiens, UniProt P78545 1-371); conditions: protein: recombinant; tags: N-terminal GST; dsDNA, one strand shown
T5 sequence: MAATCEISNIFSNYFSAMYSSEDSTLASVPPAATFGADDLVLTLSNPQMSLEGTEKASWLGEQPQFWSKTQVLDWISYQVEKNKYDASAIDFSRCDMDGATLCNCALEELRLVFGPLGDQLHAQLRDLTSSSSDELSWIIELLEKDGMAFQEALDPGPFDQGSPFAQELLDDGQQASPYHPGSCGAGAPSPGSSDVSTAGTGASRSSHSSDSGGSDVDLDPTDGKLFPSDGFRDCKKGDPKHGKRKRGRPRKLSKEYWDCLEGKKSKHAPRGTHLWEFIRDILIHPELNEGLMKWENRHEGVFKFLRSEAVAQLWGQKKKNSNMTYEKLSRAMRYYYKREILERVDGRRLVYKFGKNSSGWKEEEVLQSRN
Summary of the method: as §1

CRX = CRX (Homo sapiens, UniProt O43186 1-299); conditions: protein: recombinant; tags: N-terminal GST; dsDNA, one strand shown
Summary of the method: as §1

ETV1 = ETV1 (Homo sapiens, UniProt P50549 1-477); conditions: protein: recombinant; tags: N-terminal GST; dsDNA, one strand shown
Summary of the method: as §1

CRX, sequence (O43186 whole entry): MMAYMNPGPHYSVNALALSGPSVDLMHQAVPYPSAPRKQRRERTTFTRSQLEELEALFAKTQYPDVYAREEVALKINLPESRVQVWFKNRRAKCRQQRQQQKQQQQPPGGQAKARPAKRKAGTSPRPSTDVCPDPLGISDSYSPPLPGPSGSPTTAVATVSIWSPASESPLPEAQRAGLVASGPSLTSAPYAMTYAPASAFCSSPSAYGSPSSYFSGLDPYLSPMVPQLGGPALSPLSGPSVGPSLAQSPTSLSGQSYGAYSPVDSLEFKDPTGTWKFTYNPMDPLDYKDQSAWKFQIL
ETV1, sequence (P50549 whole entry): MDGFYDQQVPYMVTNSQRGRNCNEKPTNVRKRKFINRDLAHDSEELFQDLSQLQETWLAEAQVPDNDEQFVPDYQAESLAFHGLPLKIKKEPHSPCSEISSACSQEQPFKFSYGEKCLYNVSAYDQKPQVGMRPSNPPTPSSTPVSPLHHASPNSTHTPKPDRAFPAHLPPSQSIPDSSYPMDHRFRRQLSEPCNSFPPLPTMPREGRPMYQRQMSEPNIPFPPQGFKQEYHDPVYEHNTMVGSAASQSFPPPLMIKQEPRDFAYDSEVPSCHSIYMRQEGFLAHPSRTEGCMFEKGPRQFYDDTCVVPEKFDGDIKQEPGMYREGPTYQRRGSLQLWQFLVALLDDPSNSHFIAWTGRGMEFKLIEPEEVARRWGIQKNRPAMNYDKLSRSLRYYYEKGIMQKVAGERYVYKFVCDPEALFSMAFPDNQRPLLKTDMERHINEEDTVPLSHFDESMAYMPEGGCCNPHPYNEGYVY
ELF4, sequence (Q99607 whole entry): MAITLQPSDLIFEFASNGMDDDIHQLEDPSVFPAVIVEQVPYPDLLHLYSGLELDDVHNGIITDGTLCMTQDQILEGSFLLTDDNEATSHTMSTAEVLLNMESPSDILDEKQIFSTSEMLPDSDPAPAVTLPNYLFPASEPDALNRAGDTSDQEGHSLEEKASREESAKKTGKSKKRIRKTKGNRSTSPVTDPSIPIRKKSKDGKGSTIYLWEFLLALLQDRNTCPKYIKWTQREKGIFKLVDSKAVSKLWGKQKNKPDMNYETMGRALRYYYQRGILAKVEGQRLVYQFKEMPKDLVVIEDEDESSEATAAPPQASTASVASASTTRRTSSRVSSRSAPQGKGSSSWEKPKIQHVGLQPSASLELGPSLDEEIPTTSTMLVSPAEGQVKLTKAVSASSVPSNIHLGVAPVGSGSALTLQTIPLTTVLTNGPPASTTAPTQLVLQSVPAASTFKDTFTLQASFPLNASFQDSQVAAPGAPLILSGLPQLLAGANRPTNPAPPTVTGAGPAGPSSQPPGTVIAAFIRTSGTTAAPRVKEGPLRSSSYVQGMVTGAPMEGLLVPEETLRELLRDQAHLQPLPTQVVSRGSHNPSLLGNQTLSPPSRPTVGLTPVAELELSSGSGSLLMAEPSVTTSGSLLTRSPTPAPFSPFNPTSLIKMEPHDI
HSF1, sequence (Q00613 whole entry): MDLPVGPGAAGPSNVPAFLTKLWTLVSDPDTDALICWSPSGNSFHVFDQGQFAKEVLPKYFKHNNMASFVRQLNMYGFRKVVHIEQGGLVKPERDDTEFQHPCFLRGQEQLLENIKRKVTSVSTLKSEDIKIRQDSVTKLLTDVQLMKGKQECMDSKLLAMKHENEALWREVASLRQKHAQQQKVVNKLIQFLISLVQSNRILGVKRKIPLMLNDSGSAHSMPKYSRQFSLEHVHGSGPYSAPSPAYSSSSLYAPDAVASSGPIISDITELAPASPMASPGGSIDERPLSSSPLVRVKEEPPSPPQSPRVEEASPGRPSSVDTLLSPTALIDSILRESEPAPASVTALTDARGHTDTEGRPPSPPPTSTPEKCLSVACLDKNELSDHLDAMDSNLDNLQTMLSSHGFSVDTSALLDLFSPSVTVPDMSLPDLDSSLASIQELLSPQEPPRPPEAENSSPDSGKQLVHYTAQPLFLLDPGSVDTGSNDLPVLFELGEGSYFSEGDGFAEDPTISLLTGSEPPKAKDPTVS
ETV5, sequence (P41161 whole entry): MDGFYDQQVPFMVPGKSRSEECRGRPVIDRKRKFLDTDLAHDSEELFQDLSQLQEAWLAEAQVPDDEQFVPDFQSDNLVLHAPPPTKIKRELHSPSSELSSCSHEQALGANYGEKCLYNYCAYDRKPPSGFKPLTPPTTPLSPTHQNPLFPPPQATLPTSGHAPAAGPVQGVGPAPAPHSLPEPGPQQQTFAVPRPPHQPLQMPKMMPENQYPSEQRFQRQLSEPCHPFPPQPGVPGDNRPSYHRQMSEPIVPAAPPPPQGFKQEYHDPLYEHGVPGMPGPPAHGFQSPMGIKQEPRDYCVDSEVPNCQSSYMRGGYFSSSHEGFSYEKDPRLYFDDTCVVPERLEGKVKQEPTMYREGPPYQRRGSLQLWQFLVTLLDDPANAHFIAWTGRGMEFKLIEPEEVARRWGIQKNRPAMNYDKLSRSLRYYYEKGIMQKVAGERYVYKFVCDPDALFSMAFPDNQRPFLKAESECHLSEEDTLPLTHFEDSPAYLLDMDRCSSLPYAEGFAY

CCTGGT
binding signal (FEV): 1.25 fold enrichment (6-mer frequency, TF over GST control)
binding signal (ETV5): 1.42 fold enrichment (6-mer frequency, TF over GST control)
binding signal (HSF1): 1.08 fold enrichment (6-mer frequency, TF over GST control)
binding signal (SPIC): 1.34 fold enrichment (6-mer frequency, TF over GST control)
binding signal (ELF4): 1.35 fold enrichment (6-mer frequency, TF over GST control)
binding signal (ELK4): 1.2 fold enrichment (6-mer frequency, TF over GST control)
binding signal (ETV2): 1.56 fold enrichment (6-mer frequency, TF over GST control)
binding signal (ELF3): 1.13 fold enrichment (6-mer frequency, TF over GST control)
binding signal (CRX): 1.1 fold enrichment (6-mer frequency, TF over GST control)
binding signal (ETV1): 1.54 fold enrichment (6-mer frequency, TF over GST control)
